# Experimental data published in PubChem BioAssay (NCI).
# Compounds without any hit were thinned out: in the full panel of roughly 79,000, 15% have a hit. Unmarked numbers belong to inactive results. The source made the active and inactive calls. Cut-off read from the data, not from the text of the source: active = growth inhibition above about 70%; inactive = the rest.
# Legend:
# [1] = NCI Yeast Anticancer Drug Screen. Data for the wt1 strain (AID 149);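 note: 0% = growth of vehicle-treated wt1 cultures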; settings: S. cerevisiae wt1 strain (SPY 50644) growth inhibition, hits give high values
# Method in brief: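 wt1 yeast, compound-treated; % growth inhibition vs vehicle control.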
# [2] = NCI Yeast Anticancer Drug Screen. Data for the rad50EPP+ strain (AID 151);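 note: 0% = growth of vehicle-treated control cultures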; settings: S. cerevisiae rad50 mutant strain, hits give high values
# Method in brief: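 Growth inhibition read against vehicle controls in rad50EPP+ yeast, a strain altered in DNA damage repair, after compound exposure.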
# [3] = NCI Yeast Anticancer Drug Screen. Data for the mgt1 strain (AID 153); settings: S. cerevisiae mgt1 mutant growth inhibition, hits give high values
# Method in brief: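 mgt1 yeast grown with test compound; read-out is growth inhibition versus vehicle-treated cultures.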
# [4] = NCI Yeast Anticancer Drug Screen. Data for the rad50 strain (AID 155);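 note: 0% = growth of vehicle-only cultures of the same strain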; settings: S. cerevisiae rad50 strain growth inhibition, hits give high values
# Method in brief: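 Genetically altered yeast (DNA repair pathway); compound treatment; growth inhibition vs vehicle ctrl.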
# [5] = NCI Yeast Anticancer Drug Screen. Data for the mec2-1 strain (AID 157); settings: S. cerevisiae mec2-1 strain, hits give high values
# Method in brief: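 Yeast mec2-1 mutant treated with compound. Readout: growth inhibition vs vehicle controls.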
# [6] = NCI Yeast Anticancer Drug Screen. Data for the rad14 strain (AID 159);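 note: 0% = growth of vehicle-treated control cultures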; settings: S. cerevisiae rad14 strain growth inhibition, hits give high values
# Method in brief: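 Test compounds were applied to a repair-deficient yeast strain. Its growth was then compared with that of cultures given vehicle alone, and inhibition was expressed relative to those controls.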
# [7] = NCI Yeast Anticancer Drug Screen. Data for the sgs1 mgt1 strain (AID 161);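 note: 0% = growth of cultures given vehicle only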; settings: S. cerevisiae sgs1 mgt1 strain, hits give high values
# Method in brief: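 Genetically altered yeast, compound exposure, growth inhibition relative to vehicle.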
# [8] = NCI Yeast Anticancer Drug Screen. Data for the CLN2oe strain (AID 163);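 note: 0% = growth of vehicle-only control cultures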; settings: S. cerevisiae CLN2oe strain, hits give high values
# Method in brief: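 Read-out: yeast growth inhibition, expressed relative to vehicle-only controls. The strain bears an engineered cell-cycle alteration.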
# [9] = NCI Yeast Anticancer Drug Screen. Data for the bub3 strain (AID 167); settings: S. cerevisiae bub3 mutant strain, hits give high values
# Method in brief: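 Yeast carrying a defined mutation is treated with each compound, and growth is compared with that of vehicle-exposed cells to give inhibition.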
# [10] = NCI Yeast Anticancer Drug Screen. Data for the wt2 strain (AID 169);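 note: 0% = growth of vehicle-treated yeast cultures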; settings: S. cerevisiae wt2 strain growth inhibition, hits give high values
# Method in brief: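 Read-out: growth inhibition versus vehicle-treated control cultures after compound exposure of the yeast strain.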
# [11] = NCI Yeast Anticancer Drug Screen. Data for the mlh1 strain (AID 171);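 note: 0% = growth of vehicle-treated control cultures of the same strain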; settings: S. cerevisiae mlh1 strain growth inhibition, hits give high values
# Method in brief: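 Read-out: growth inhibition versus vehicle controls. Strain: engineered yeast with a defined DNA repair or cell cycle defect, compound-treated.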
# [12] = NCI Yeast Anticancer Drug Screen. Data for the sgs1 strain (AID 173);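 note: 0% = growth of vehicle-only control cultures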; settings: S. cerevisiae sgs1 mutant, hits give high values
# Method in brief: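 Read-out: yeast growth inhibition relative to vehicle controls, following compound exposure of a strain with a defined DNA repair/cell cycle alteration.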
# [13] = NCI Yeast Anticancer Drug Screen. Data for the mlh1 rad18 strain (AID 175); settings: S. cerevisiae mlh1 rad18 strain growth inhibition, hits give high values
# Method in brief: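 Yeast w/ defined DNA-repair lesions; compound exposure; growth vs vehicle controls → % inhibition.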
# [14] = NCI Yeast Anticancer Drug Screen. Data for the rad52 strain (AID 147);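 note: 0% = growth of vehicle-treated control cultures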; settings: S. cerevisiae rad52 mutant growth inhibition, hits give high values
# Method in brief: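 Read-out: growth inhibition versus vehicle-treated controls. Cells were a DNA repair-deficient yeast strain treated with compounds.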
# [15] = NCI Yeast Anticancer Drug Screen. Data for the cln2 rad14 strain (AID 165);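 note: 0% = growth equal to vehicle treated cultures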; settings: S. cerevisiae cln2 rad14 strain, hits give high values
# Method in brief: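 cln2 rad14 yeast strain; compound exposure; growth inhibition read vs vehicle controls.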
# [16] = NCI Yeast Anticancer Drug Screen. Data for the rad18 strain (AID 177); settings: S. cerevisiae rad18 mutant growth inhibition, hits give high values
# Method in brief: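 Readout: growth inhibition vs vehicle controls. Cells: genetically altered yeast strain, DNA repair defect.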
# [17] = at 5.0 µM (retest, dose inferred, filed as 0.5)
# [18] = at 50.0 µM (retest, dose inferred, filed as 5.0)
structure (smiles),measurement,setting,value
COc1cc2cc3c4cc(OC)c(OC)cc4cc[n+]3c(C)c2cc1OC,growth inhibition,[1]; at 1.2 µM,-33%
same,growth inhibition,[1]; at 3.7 µM,-31%
same,growth inhibition,[1]; at 11.0 µM,-32%
same,growth inhibition,[1]; at 33.0 µM,-37%
same,growth inhibition,[1]; at 100.0 µM,-31%
same,growth inhibition,[2]; at 1.2 µM,-18%
same,growth inhibition,[2]; at 3.7 µM,-17%
same,growth inhibition,[2]; at 11.0 µM,-21%
same,growth inhibition,[2]; at 33.0 µM,-20%
same,growth inhibition,[2]; at 100.0 µM,-26%
same,growth inhibition,[3]; at 1.2 µM,-21%
same,growth inhibition,[3]; at 3.7 µM,-29%
same,growth inhibition,[3]; at 11.0 µM,-38%
same,growth inhibition,[3]; at 33.0 µM,-34%
same,growth inhibition,[3]; at 100.0 µM,-31%
same,growth inhibition,[4]; at 1.2 µM,5%
same,growth inhibition,[4]; at 3.7 µM,1%
same,growth inhibition,[4]; [17],59%
same,growth inhibition,[4]; at 11.0 µM,3%
same,growth inhibition,[4]; at 33.0 µM,10%
same,growth inhibition,[4]; [18],92% (active)
same,growth inhibition,[4]; at 50.0 µM,51.4%
same,growth inhibition,[4]; at 100.0 µM,7%
same,growth inhibition,[5]; at 1.2 µM,-13%
same,growth inhibition,[5]; at 3.7 µM,-11%
same,growth inhibition,[5]; [17],73% (active)
same,growth inhibition,[5]; at 11.0 µM,-7%
same,growth inhibition,[5]; at 33.0 µM,-16%
same,growth inhibition,[5]; [18],83% (active)
same,growth inhibition,[5]; at 50.0 µM,6.05%
same,growth inhibition,[5]; at 100.0 µM,-5%
same,growth inhibition,[6]; at 1.2 µM,-27%
same,growth inhibition,[6]; at 3.7 µM,-22%
same,growth inhibition,[6]; at 11.0 µM,-31%
same,growth inhibition,[6]; at 33.0 µM,-26%
same,growth inhibition,[6]; at 100.0 µM,-27%
same,growth inhibition,[7]; [17],-28%
same,growth inhibition,[7]; [18],-6%
same,growth inhibition,[7]; at 50.0 µM,36.6%
same,growth inhibition,[8]; at 1.2 µM,-22%
same,growth inhibition,[8]; at 3.7 µM,-35%
same,growth inhibition,[8]; at 11.0 µM,-28%
same,growth inhibition,[8]; at 33.0 µM,-39%
same,growth inhibition,[8]; at 100.0 µM,-5%
same,growth inhibition,[9]; at 1.2 µM,0%
same,growth inhibition,[9]; at 3.7 µM,12%
same,growth inhibition,[9]; [17],5%
same,growth inhibition,[9]; at 11.0 µM,13%
same,growth inhibition,[9]; at 33.0 µM,6%
same,growth inhibition,[9]; [18],19%
same,growth inhibition,[9]; at 50.0 µM,79.8% (active)
same,growth inhibition,[9]; at 100.0 µM,9%
same,growth inhibition,[10]; at 1.2 µM,-30%
same,growth inhibition,[10]; at 3.7 µM,-28%
same,growth inhibition,[10]; at 11.0 µM,-35%
same,growth inhibition,[10]; at 33.0 µM,-31%
same,growth inhibition,[10]; at 100.0 µM,-22%
same,growth inhibition,[11]; at 1.2 µM,-34%
same,growth inhibition,[11]; at 3.7 µM,-28%
same,growth inhibition,[11]; at 11.0 µM,-35%
same,growth inhibition,[11]; at 33.0 µM,-39%
same,growth inhibition,[11]; at 100.0 µM,-49%
same,growth inhibition,[12]; at 1.2 µM,-19%
same,growth inhibition,[12]; at 3.7 µM,-17%
same,growth inhibition,[12]; at 11.0 µM,-28%
same,growth inhibition,[12]; at 33.0 µM,-27%
same,growth inhibition,[12]; at 100.0 µM,-11%
same,growth inhibition,[13]; [17],55%
same,growth inhibition,[13]; [18],80% (active)
same,growth inhibition,[13]; at 50.0 µM,-76.2%
Nc1ccc(F)cc1S,growth inhibition,[14]; at 1.2 µM,-2%
same,growth inhibition,[14]; at 3.7 µM,-15%
same,growth inhibition,[14]; at 11.0 µM,-11%
same,growth inhibition,[14]; at 33.0 µM,60%
same,growth inhibition,[14]; at 100.0 µM,98% (active)
same,growth inhibition,[2]; at 1.2 µM,-19%
same,growth inhibition,[2]; at 3.7 µM,-19%
same,growth inhibition,[2]; at 11.0 µM,-37%
same,growth inhibition,[2]; at 33.0 µM,55%
same,growth inhibition,[2]; at 100.0 µM,97% (active)
same,growth inhibition,[4]; at 1.2 µM,-23%
same,growth inhibition,[4]; at 3.7 µM,-40%
same,growth inhibition,[4]; [17],16%
same,growth inhibition,[4]; at 11.0 µM,-14%
same,growth inhibition,[4]; at 33.0 µM,61%
same,growth inhibition,[4]; [18],91% (active)
same,growth inhibition,[4]; at 50.0 µM,51.1%
same,growth inhibition,[4]; at 100.0 µM,98% (active)
same,growth inhibition,[5]; at 1.2 µM,-16%
same,growth inhibition,[5]; at 3.7 µM,-15%
same,growth inhibition,[5]; [17],9%
same,growth inhibition,[5]; at 11.0 µM,8%
same,growth inhibition,[5]; at 33.0 µM,81% (active)
same,growth inhibition,[5]; [18],99% (active)
same,growth inhibition,[5]; at 50.0 µM,85.8% (active)
same,growth inhibition,[5]; at 100.0 µM,98% (active)
same,growth inhibition,[6]; at 1.2 µM,-32%
same,growth inhibition,[6]; at 3.7 µM,-18%
same,growth inhibition,[6]; at 11.0 µM,-14%
same,growth inhibition,[6]; at 33.0 µM,70% (active)
same,growth inhibition,[6]; at 100.0 µM,97% (active)
same,growth inhibition,[7]; [17],31%
same,growth inhibition,[7]; [18],100% (active)
same,growth inhibition,[7]; at 50.0 µM,80.5% (active)
same,growth inhibition,[8]; at 1.2 µM,-70%
same,growth inhibition,[8]; at 3.7 µM,-50%
same,growth inhibition,[8]; at 11.0 µM,-24%
same,growth inhibition,[8]; at 33.0 µM,43%
same,growth inhibition,[8]; at 100.0 µM,94% (active)
same,growth inhibition,[15]; [17],46%
same,growth inhibition,[15]; [18],88% (active)
same,growth inhibition,[15]; at 50.0 µM,85.4% (active)
same,growth inhibition,[9]; at 1.2 µM,-33%
same,growth inhibition,[9]; at 3.7 µM,-15%
same,growth inhibition,[9]; [17],61%
same,growth inhibition,[9]; at 11.0 µM,18%
same,growth inhibition,[9]; at 33.0 µM,73% (active)
same,growth inhibition,[9]; [18],99% (active)
same,growth inhibition,[9]; at 50.0 µM,87.5% (active)
same,growth inhibition,[9]; at 100.0 µM,98% (active)
same,growth inhibition,[10]; at 1.2 µM,4%
same,growth inhibition,[10]; at 3.7 µM,-8%
same,growth inhibition,[10]; at 11.0 µM,56%
same,growth inhibition,[10]; at 33.0 µM,95% (active)
same,growth inhibition,[10]; at 100.0 µM,98% (active)
same,growth inhibition,[11]; at 1.2 µM,-20%
same,growth inhibition,[11]; at 3.7 µM,-19%
same,growth inhibition,[11]; at 11.0 µM,2%
same,growth inhibition,[11]; at 33.0 µM,83% (active)
same,growth inhibition,[11]; at 100.0 µM,98% (active)
same,growth inhibition,[12]; at 1.2 µM,-16%
same,growth inhibition,[12]; at 3.7 µM,-24%
same,growth inhibition,[12]; at 11.0 µM,-14%
same,growth inhibition,[12]; at 33.0 µM,46%
same,growth inhibition,[12]; at 100.0 µM,97% (active)
same,growth inhibition,[13]; [17],15%
same,growth inhibition,[13]; [18],76% (active)
same,growth inhibition,[13]; at 50.0 µM,89.3% (active)
same,growth inhibition,[16]; at 1.2 µM,-28%
same,growth inhibition,[16]; at 3.7 µM,-30%
same,growth inhibition,[16]; at 11.0 µM,1%
same,growth inhibition,[16]; at 33.0 µM,71% (active)
same,growth inhibition,[16]; at 100.0 µM,97% (active)
